Compound activity (PubChem)
PostGolgi yeast – growth inhibition of a yeast mutant, post-Golgi transport screen; actives 0.9% (n = 98,000); AID 739; post-Golgi transport phenotypic cell assay; inhibition, % at 10 µM;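 also: yeast cells grown in 1536-well plates; yeast grown about 18 h at 30C before absorbance read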
CYP2C9 activ – CYP2C9 (human) activation | activation factor at 5 µM | actives 1.4% (n = 96,000) | P11712 | AID 1024 | recombinant CYP2C9, luciferin-H conversion, luminescence; hits give high values; factor 1 = untreated enzyme, 0 = blocked;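 active = activation factor of 2 or more for CYP2C9 at a 5 µM dose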
Target sequence (P11712 whole entry, looked up): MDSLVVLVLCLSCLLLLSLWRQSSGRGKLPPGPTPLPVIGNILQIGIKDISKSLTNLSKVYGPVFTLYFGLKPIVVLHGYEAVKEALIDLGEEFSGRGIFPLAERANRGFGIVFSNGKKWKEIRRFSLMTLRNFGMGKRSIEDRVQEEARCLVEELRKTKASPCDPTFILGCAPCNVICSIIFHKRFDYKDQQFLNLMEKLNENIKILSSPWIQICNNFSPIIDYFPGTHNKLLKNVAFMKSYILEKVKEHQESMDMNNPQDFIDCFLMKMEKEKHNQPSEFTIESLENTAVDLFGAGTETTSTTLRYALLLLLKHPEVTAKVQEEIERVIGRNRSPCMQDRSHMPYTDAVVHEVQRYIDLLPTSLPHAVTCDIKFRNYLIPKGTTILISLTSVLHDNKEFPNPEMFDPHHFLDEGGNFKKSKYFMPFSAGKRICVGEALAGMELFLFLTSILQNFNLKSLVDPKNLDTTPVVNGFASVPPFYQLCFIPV
CYP2C9 inhib – blocks human cytochrome P450 2C9; inhibition, % at 5 µM; CYP2C9 Supersomes, luciferin-H conversion, luminescence; actives 20% (n = 96,000);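 active = blocking of liver enzyme CYP2C9 beyond about 50% at 5 µM, limit read from the data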
CYP2C19 act – increases human CYP2C19 enzyme activity; recombinant CYP2C19, luciferin-H EGE luminescence; hits give high values; 0 = fully inhibited enzyme, 1 = untreated enzyme; 96,000 tested, under 10 active; AID 1025; activation factor at 5 µM;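 active = activation factor of at least 2 at 5 µM in the primary screen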
PostGolgi ctrl – growth of the yeast control strain, post-Golgi counter-screen; efflux-deficient yeast background strain, growth absorbance A615, 16 h; inhibition, % at 10 µM; actives 5% (n = 98,000); AID 738
CYP2C19 inh – inhibitors of human CYP2C19; P33261; CYP2C19 Supersomes, luciferin-H EGE luminescence, 30 min; inhibition, % at 5 µM; actives 21% (n = 96,000); AID 778;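 active = CYP2C19 inhibition above a set limit at 5 µM in the primary screen, cut at about 50% in these data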
Hits are given with their value; – = inactive; · = no result shown. Sampled rows, rich in hits. Any-hit rate of the full collection: about 32%. Rule as the data show it, unless noted: active = inhibition above about 30%; inactive = the rest.

SMILES	PostGolgi yeast	CYP2C9 activ	CYP2C9 inhib	CYP2C19 act	PostGolgi ctrl	CYP2C19 inh
Cc1cc(C(=O)Nc2ccc3c(c2)OCCO3)c(C)o1	–	–	–	–	–	–
Cc1ccc(NC(=O)c2ccc(F)c(S(=O)(=O)N3CCOCC3)c2)cc1F	–	–	–	–	–	–
CC(C)Cn1c(=O)c2c(c3ccccc31)OC(C)C(=O)N2 (configuration not stated)	–	·	·	·	–	·
COc1ccccc1NC(=O)NCCN1C(=O)C2C3C=CC(C3)C2C1=O (configuration not stated)	–	–	–	–	42	66
C=CCn1c(-c2ccc(OC)cc2)nc2ccccc21	–	–	76	–	–	73
NC(=O)C1CCCN(S(=O)(=O)c2ccccc2)C1 (configuration not stated)	–	–	–	–	–	–
O=C(CN(c1ccc2c(c1)OCCO2)S(=O)(=O)c1ccccc1)NCC1CCCO1 (configuration not stated)	–	–	77	–	–	–
CCC(=O)N1CCc2cc(OC)c(OC)cc2C1COc1ccc(C(=O)OC)cc1 (configuration not stated)	–	–	–	–	–	59.8
CCOc1cc(N2CCOCC2)c(OCC)cc1NC(=O)Cc1cccc2ccccc12	–	–	–	–	–	54.6
Cc1ccnc(N2CCC(C(=O)Nc3ccc4c(c3)OCO4)CC2)n1	–	–	–	–	–	–
CCCCCC/C(=N/O)c1ccccn1	–	–	–	–	40	–
CC1Cc2ccccc2N1C(=O)CN1CCC(n2nnc3cc(C(F)(F)F)ccc32)CC1 (configuration not stated)	–	–	–	–	–	50.5
O=C(Nc1cccc(Cl)c1)N1CCSc2cc(Cl)ccc21	–	–	–	–	–	–
COCc1c(C(N)=O)nnn1-c1nonc1N	–	–	–	–	–	–
CSc1ccc(S(=O)(=O)Nc2ccc(F)cc2)cc1	–	–	92	–	–	100
COC(=O)C1=C(C(=O)OC)C2(OC1c1cccc(F)c1)C(=O)c1ccccc1C2=O (configuration not stated)	–	–	–	–	–	–
O=C(C1CC1)N1CCc2cc(Br)cc(S(=O)(=O)NCCN3CCOCC3)c21	–	–	–	–	–	–
Cc1ccc(/C=N/NC(=O)c2c[nH]c3ccccc23)s1	–	–	–	–	–	–
Cc1scc(C(=O)N2CCN(S(C)(=O)=O)CC2)c1-c1ccccc1	–	–	–	–	–	97
O=C(Nc1ccc(F)cc1F)N1CCN(c2ncccn2)CC1	–	–	–	–	–	70
Cc1ccc(C(=O)Nc2ccc3nc(C)sc3c2)s1	–	–	87	–	–	–
Cc1ccc2c(c1)CCCN2C(=O)c1ccoc1C	–	–	–	–	–	63
CCCCOCP(=O)(CCCC)COCCCC	–	–	–	–	–	–
Cc1noc(C)c1COC(=O)CCCOc1ccc(Cl)cc1Cl	–	–	80	–	–	84
NC(=O)CNC1CC(=O)N(CCc2ccccc2)C1=O (configuration not stated)	–	–	–	–	–	–
SMILES	PostGolgi yeast	CYP2C9 activ	CYP2C9 inhib	CYP2C19 act	PostGolgi ctrl	CYP2C19 inh
COc1ccccc1NC(=O)CN1CCC(n2c(C)nc3cc(F)ccc32)CC1	–	–	–	–	–	–
CCOC(=O)Nc1cccc(OCC(=O)Nc2ccccc2OC)c1	–	·	·	·	–	·
Cn1c(=O)cc(OCCCC(=O)NCc2ccc3c(c2)OCO3)c2ccccc21	–	–	–	–	–	–
Cc1cc(C)nc(Nc2n[nH]c(-c3ccc(N)cc3)n2)n1	–	–	–	–	–	–
CCN(CC)C(=O)C1CCCN(C(=O)Nc2ccc3nsnc3c2)C1 (configuration not stated)	–	–	–	–	–	58.7
Cc1cc(C)c(C(=O)CSc2n[nH]c(=O)n2C2CC2)cc1C	–	–	76.9	–	–	52.0
COc1ccc(CCN2C(=O)C3C4C=CC(C4)C3C2=O)cc1OC (configuration not stated)	–	–	–	–	–	57.4
CC1CN(C(=O)c2scc3c2OCCO3)CC(C)O1 (configuration not stated)	–	–	–	–	–	–
Cc1ccc(-c2noc(CCC(=O)N3CCCc4ccccc43)n2)cc1	–	–	95.1	–	–	84.8
CCN1CCCC1CNS(=O)(=O)c1cc(Br)cc2c1N(C(=O)C1CC1)CC2 (configuration not stated)	–	–	–	–	–	–
Cc1cc(NC(=O)CN2C(=O)CC(c3ccco3)Sc3ccccc32)no1 (configuration not stated)	–	·	·	·	–	·
N#CC(c1ccc(Cl)cc1)c1ccc(Cl)nn1 (configuration not stated)	–	–	–	–	–	53
C=CCn1c(SCc2c(Cl)cccc2Cl)nnc1-c1cccnc1	–	–	–	–	–	54
CON(c1nc(Cl)nc(N(C)C)n1)S(=O)(=O)c1ccccc1Cl	–	–	–	–	–	69.4
COc1cc(/C=N/n2nnnc2N)ccc1O	–	–	–	–	–	–
Cc1nnc(Nc2ccc(C(=O)N3CCOCC3)cc2)c2ccccc12	–	–	–	–	–	–
O=C(COC(=O)c1ccc(Br)o1)Nc1cccc(S(=O)(=O)N2CCCCCC2)c1	–	–	92	–	–	96
Cc1sc2nc(SCC(=O)NCc3ccco3)[nH]c(=O)c2c1C	–	–	–	–	–	–
O=C(CCNS(=O)(=O)c1cccc2nsnc12)NC1CCN(Cc2ccccc2)CC1	–	–	–	–	–	–
CN1c2ccccc2-c2nc3ccccc3n2C1c1ccccn1 (configuration not stated)	–	–	–	–	–	–
CCn1c(=O)c([N+](=O)[O-])c(NCCc2ccccc2)c2ccccc21	–	–	–	–	–	–
CCc1nc(NCCCn2ccnc2)c2oc3ccccc3c2n1	–	–	98	–	33	91
COC1(c2cc(-c3ccccc3)nc(N)n2)CCCCC1	–	–	–	–	–	53
COc1ccc(-c2cc3ccccc3n2CC(O)Cn2nc(C)cc2C)cc1 (configuration not stated)	–	–	100	–	–	99
O=C1c2ccccc2C(=O)N1CSc1nnc2c3ccccc3n(CCc3ccccc3)c2n1	–	–	–	–	–	–
